Each structure is given as a SMILES string. “And” between values parts separate entries of the source, which are not always exact repeats. Equal values may be shown once. Records with an inconclusive call do not appear. More than one record can exist for a structure, and the calls need not agree. The source made the active and inactive calls. Unless noted, calls follow the shape of the dose curve; as a rule, active = well fitted curve in the direction sought with a large enough effect in the repeat runs; inconclusive = weak or mixed curves; inactive = no such curve, though single readings can be large; an effect the other way counts as inactive or inconclusive.

5 compounds from PubChem BioAssay (Tox21) can be followed below.

Assay [1] can be described thus: Human pregnane X receptor (PXR) small molecule agonists, qHTS cell viability counter screen (AID 1346977). Also: nearly all actives have a fitted effect of over 50% in size. The essentials:
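Same-well viability read: CellTiter-Fluor added after 23 hr compound exposure, fluorescence measured 1 hr later. Cells were PXR-Luc HepG2 seeded at 2,000/well in 5% charcoal-stripped FBS medium, rested 5 hr before dosing at 37 C.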
For orientation: Quantitative high-throughput screening tests each substance at several concentrations.

Assay [2] in a line: Caspase-3/7 induction in HepG2 cells by small molecules, qHTS assay (AID 1346978). Also: nearly all actives have a fitted effect of over 15% in size. The gist of the method: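 Wild-type HepG2 cells (2,000/well) were settled 5 h at 37 C, 5% CO2, then exposed to compounds in DMSO for 17 h. Caspase-3/7 activity was read by luminescence 30 min after adding Caspase-Glo 3/7 reagent at room temperature.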
Assay [3] is described as follows: Caspase-3/7 induction in CHO-K1 cells by small molecules, qHTS cell viability counter screen (AID 1346979). Also: nearly all actives have a fitted effect of over 35% in size. The gist of the method:
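Cytotoxicity counter screen: CellTiter-Fluor added to compound-treated wild-type CHO-K1 cells at 16 h (37C, 5% CO2), fluorescence measured 1 h later; same wells as caspase-3/7 measurement.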

A short description of assay [4]: Caspase-3/7 induction in CHO-K1 cells by small molecules, qHTS assay (AID 1346980). Also: nearly all actives have a fitted effect of over 15% in size. The gist of the method:
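Wild-type cells were seeded at 1,500 per well and settled 5 hr at 37 C, 5% CO2, then exposed to DMSO-dissolved compounds for 17 hr. Caspase-Glo 3/7 reagent was added, and luminescence was read after 30min at room temperature.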

The nature of assay [5]: Caspase-3/7 induction in HepG2 cells by small molecules, qHTS cell viability counter screen (AID 1346981). Also: series mostly up to about 92 µM; nearly all actives have a fitted effect of over 30% in size. The essentials:
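Wild-type HepG2 cells, 2,000/well, settled 5 hr at 37 C, 5% CO2 before compound addition. Viability read by CellTiter-Fluor fluorescence, reagent added after 16 hr compound exposure, then 1 hr at 37C, in the same wells as the caspase read.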

The target in assay [6] is Nuclear receptor subfamily 1 group I member 2 (Homo sapiens) (UniProt O75469). Description: Human pregnane X receptor (PXR) small molecule agonists, qHTS assay (AID 1346982). Also: nearly all actives have a fitted effect of over 35% in size. Also: potency is read from the fitted curve at half-maximal effect. The gist of the method:
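PXR-Luc HepG2 reporter cells (CYP3A4-driven luciferase) in 5% charcoal-stripped FBS medium, plated 5 h before compound addition, then treated 24 h at 37C. Luciferase read by ONE-Glo luminescence after 30 min at room temperature.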

Assay [7] deals with Acetylcholinesterase (Homo sapiens) (UniProt P22303). Description: Acetylcholinesterase (AChE) small molecule antagonists: colormetric cell-based qHTS assay (AID 1347395; calls by dose curve; also: nearly all actives have a fitted effect of over 30% in size). The essentials:
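Colorimetric readout: DTNB quantifies thiocholine from acetylthiocholine hydrolysed by endogenous AChE of SH-SY5Y cells (2,000/well, plated overnight). Compound pretreatment 30 min, substrate incubation 90 min, both 37 C.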

The target is the same in assay [8]. Put plainly: Acetylcholinesterase (AChE) small molecule antagonists: enzyme-based qHTS assay (AID 1347397; calls by dose curve; also: nearly all actives have a fitted effect of over 55% in size). The following applies: Potency: AChE enzyme activity inhibition. The essentials: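 Human recombinant acetylcholinesterase; substrate acetylthiocholine; thiocholine quantified with DTNB (colorimetric). Compound preincubation 30 min RT; reaction 10 min RT.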

Assay [9] has the same target. Put plainly: Acetylcholinesterase (AChE) small molecule antagonists: fluorescence cell-based qHTS assay (AID 1347398; calls by dose curve; also: nearly all actives have a fitted effect of over 50% in size). The following applies: Potency: AChE activity. The essentials:
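Thiocholine generated from acetylthiocholine by SH-SY5Y cell AChE is detected with Thiolite Green (Ex/Em 490/520 nm) after 40 min at room temperature, following 30 min compound pretreatment at 37 C.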

The target is the same in assay [10]. Put plainly: Acetylcholinesterase (AChE) small molecule antagonists: enzyme-based qHTS assay with human liver microsomes (AID 1347399; calls by dose curve; also: nearly all actives have a fitted effect of over 60% in size). The following applies: Potency: qHTS inhibition. The essentials:
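Recombinant human AChE (50 mU/mL in the enzyme mix) and human liver microsomes (0.25 mg/mL final) were preincubated with compound and NADPH (0.25 mg/mL final) for 30 min at 37 C. Acetylthiocholine/DTNB was then added; thiocholine was read colorimetrically after 10 min at room temperature.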

Assay [11] deals with Cytochrome P450 2D6 (Homo sapiens) (UniProt P10635). Put plainly: Cytochrome P450 Family 2 Subfamily D Member 6 (CYP2D6) small molecule antagonists: luciferase reporter qHTS assay (AID 1671196). Also: series mostly up to about 120 µM; nearly all actives have a fitted effect of over 50% in size. The gist of the method:
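Cell-free P450-Glo system: CYP2D6 with proluciferin substrate was pre-incubated with compound for 10 min, then reacted with NADPH regeneration for 1 h at room temperature. Luciferin product was detected after 20 min, and data were reported as relative luminescence units.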
(Reporter assays use an easily measured gene product as a stand-in for the process of interest.)

In assay [12] the target is Cytochrome P450 2C19 (Homo sapiens) (UniProt P33261). Description: Cytochrome P450 Family 2 Subfamily C Member 19 (CYP2C19) small molecule antagonists: luciferase reporter qHTS assay (AID 1671197). Also: nearly all actives have a fitted effect of over 65% in size. Also: potency is read from the fitted curve at half-maximal effect. The gist of the method:
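Inhibition of CYP2C19 was scored from loss of luminescence in a P450-Glo proluciferin substrate assay, NADPH-started and run 1 h at 37C, with ketoconazole as positive control.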

For assay [13], the target named is Cytochrome P450 2C9 (Homo sapiens) (UniProt P11712). Put plainly: Cytochrome P450 Family 2 Subfamily C Member 9 (CYP2C9) small molecule antagonists: luciferase reporter qHTS assay (AID 1671198). Also: nearly all actives have a fitted effect of over 50% in size. Also: potency is read from the fitted curve at half-maximal effect. The gist of the method:
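CYP2C9 activity was measured with a P450-Glo proluciferin substrate. Enzyme–substrate mix was held with compound for 10 min at room temperature, then NADPH regeneration solution was added for 1 h at 37C. Luciferin product was read as luminescence.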

Assay [14] concerns the target Cytochrome P450 1A2 (Homo sapiens) (UniProt P05177). Description: Cytochrome P450 Family 1 Subfamily A Member 2 (CYP1A2) small molecule antagonists: luciferase reporter qHTS assay (AID 1671199). The gist of the method:
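P450-Glo CYP1A2 enzyme–proluciferin substrate mix with compound 10 min at room temperature, then NADPH regeneration 1 h at room temperature. Luciferin detection reagent added, luminescence read after 20 min; furafylline positive control.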

Assay [15] concerns the target Voltage-gated inwardly rectifying potassium channel KCNH2 (Homo sapiens) (UniProt Q12809). Put plainly: Human Ether-a-go-go-Related Gene (hERG) channel small molecule antagonists: fluorescence cell-based qHTS assay (AID 1671200). The gist of the method: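 Thallium flux as potassium surrogate: FluxOR II dye loaded 1 h at room temperature into hERG-expressing U2OS cells, then stimulus buffer added after 10 min. Kinetic 480 nm excitation/540 nm emission read, 2 min.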
For orientation: hERG is a cardiac potassium channel; its block is linked to QT prolongation.

The target in assay [16] is Cytochrome P450 3A4 (Homo sapiens) (UniProt P08684). Description: Cytochrome P450 Family 3 Subfamily A Member 4 (CYP3A4) small molecule antagonists: luciferase reporter qHTS assay (AID 1671201). Also: nearly all actives have a fitted effect of over 50% in size. Also: potency is read from the fitted curve at half-maximal effect. The essentials:
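Recombinant human CYP3A4 converts a proluciferin substrate to luciferin over 1 h at room temperature after NADPH regeneration solution is added (compound preincubated 10 min); detection reagent stops reaction, luminescence read 20 min later as relative units.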

The target in assay [17] is Nuclear receptor subfamily 1 group I member 2 (Rattus norvegicus) (UniProt Q9R1A7). Description: Rat pregnane X receptor (rPXR) activation by small molecules, qHTS assay (AID 1346983). Also: nearly all actives have a fitted effect of over 20% in size. The following applies: rPXR luciferase reporter cells, One-Glo luminescence, 24 h; stronger effect = higher value. The essentials: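 Cell-based rPXR luciferase reporter assay, 2,000 cells per well, rested 5hr at 37 C before compound addition in DMSO, then 24 hr at 37 C. One-Glo reagent was added and luminescence read after 30 min at room temperature.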

Assay [18] deals with Nuclear receptor subfamily 1 group I member 2 (Homo sapiens) (UniProt O75469). Put plainly: CYP3A4 induction through human pregnane X receptor (PXR) by small molecules, qHTS assay (AID 1346984). Also: nearly all actives have a fitted effect of over 40% in size. The essentials: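 DPX-2 HepG2 cells carrying a PXR response element and CYP3A4-promoter luciferase construct, treated with compounds 24 hr at 37C. Then P450-Glo CYP3A4 Luciferin-IPA substrate (3uM final) for 3 hr at 37C, One-Glo added, luminescence read.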
Chain of Nuclear receptor subfamily 1 group I member 2 (Homo sapiens) (O75469 whole entry, looked up): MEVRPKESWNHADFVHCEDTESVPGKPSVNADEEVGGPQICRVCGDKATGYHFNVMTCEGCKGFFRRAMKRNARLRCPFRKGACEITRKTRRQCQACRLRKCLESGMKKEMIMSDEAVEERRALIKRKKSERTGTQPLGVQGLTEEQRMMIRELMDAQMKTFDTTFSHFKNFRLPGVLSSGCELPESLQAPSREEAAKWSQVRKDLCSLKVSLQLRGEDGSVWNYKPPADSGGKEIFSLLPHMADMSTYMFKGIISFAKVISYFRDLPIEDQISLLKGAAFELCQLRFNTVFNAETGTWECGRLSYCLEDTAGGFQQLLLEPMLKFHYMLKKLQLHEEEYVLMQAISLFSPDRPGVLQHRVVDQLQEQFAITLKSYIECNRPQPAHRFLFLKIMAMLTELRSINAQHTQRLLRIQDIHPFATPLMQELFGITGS

Assay [19] shares this target. Description: Human pregnane X receptor (PXR) activation by small molecules, qHTS assay (AID 1346985). Also: nearly all actives have a fitted effect of over 40% in size. The essentials: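 DPX-2 cells (HepG2 co-transfected with a PXR response element and a CYP3A4-promoter luciferase construct) were seeded at 2,000 per well, rested 5 hr at 37C, then exposed to DMSO-dissolved compounds for 24 hr. Activation was read as luciferase luminescence.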
% is scaled to controls: 0 for no effect and ±100 for the full control effect.

Chain of Cytochrome P450 3A4 (Homo sapiens) (P08684 whole entry, looked up): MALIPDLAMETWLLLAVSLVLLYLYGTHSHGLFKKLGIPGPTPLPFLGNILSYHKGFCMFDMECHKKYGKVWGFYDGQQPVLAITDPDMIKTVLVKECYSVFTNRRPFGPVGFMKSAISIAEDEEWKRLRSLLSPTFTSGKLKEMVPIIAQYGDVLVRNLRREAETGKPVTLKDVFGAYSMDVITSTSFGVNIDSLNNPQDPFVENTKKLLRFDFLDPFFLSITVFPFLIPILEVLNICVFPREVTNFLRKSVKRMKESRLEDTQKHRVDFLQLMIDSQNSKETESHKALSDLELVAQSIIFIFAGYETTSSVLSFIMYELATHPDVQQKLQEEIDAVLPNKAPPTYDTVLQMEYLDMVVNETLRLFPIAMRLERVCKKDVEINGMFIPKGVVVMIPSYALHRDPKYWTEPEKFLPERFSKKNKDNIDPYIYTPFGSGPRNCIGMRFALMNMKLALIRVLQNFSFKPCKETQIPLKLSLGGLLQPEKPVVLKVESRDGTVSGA
Chain of Acetylcholinesterase (Homo sapiens) (P22303 whole entry, looked up): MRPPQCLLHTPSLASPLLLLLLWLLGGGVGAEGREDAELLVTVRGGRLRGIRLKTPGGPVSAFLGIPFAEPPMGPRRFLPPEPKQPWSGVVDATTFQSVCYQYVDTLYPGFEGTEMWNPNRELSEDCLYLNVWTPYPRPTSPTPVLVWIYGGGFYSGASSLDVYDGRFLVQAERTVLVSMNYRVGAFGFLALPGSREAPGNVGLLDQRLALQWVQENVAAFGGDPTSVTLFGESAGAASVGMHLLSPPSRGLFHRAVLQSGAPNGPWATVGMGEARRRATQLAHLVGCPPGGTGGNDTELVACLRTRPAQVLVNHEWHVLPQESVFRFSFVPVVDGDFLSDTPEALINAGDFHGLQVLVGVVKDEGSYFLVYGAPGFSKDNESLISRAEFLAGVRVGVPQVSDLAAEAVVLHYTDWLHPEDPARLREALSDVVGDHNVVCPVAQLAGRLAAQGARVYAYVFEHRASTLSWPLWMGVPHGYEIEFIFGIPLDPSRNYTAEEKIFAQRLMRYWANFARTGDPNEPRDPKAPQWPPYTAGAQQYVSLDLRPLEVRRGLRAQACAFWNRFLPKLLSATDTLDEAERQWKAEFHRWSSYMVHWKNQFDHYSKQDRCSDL
Chain of Cytochrome P450 2C9 (Homo sapiens) (P11712 whole entry, looked up): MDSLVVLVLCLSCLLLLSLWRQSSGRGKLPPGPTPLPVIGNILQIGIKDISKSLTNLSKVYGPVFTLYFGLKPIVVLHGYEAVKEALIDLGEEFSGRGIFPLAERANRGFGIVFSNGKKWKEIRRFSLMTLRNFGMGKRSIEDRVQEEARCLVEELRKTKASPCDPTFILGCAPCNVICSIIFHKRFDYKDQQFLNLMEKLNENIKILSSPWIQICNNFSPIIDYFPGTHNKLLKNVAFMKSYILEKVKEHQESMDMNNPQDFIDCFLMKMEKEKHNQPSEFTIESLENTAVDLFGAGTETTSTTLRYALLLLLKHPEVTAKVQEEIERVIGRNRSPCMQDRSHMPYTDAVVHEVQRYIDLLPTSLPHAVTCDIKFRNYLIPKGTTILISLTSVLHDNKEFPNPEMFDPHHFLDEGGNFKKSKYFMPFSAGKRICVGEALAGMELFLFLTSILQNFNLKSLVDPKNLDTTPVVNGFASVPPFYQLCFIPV
Chain of Cytochrome P450 1A2 (Homo sapiens) (P05177 whole entry, looked up): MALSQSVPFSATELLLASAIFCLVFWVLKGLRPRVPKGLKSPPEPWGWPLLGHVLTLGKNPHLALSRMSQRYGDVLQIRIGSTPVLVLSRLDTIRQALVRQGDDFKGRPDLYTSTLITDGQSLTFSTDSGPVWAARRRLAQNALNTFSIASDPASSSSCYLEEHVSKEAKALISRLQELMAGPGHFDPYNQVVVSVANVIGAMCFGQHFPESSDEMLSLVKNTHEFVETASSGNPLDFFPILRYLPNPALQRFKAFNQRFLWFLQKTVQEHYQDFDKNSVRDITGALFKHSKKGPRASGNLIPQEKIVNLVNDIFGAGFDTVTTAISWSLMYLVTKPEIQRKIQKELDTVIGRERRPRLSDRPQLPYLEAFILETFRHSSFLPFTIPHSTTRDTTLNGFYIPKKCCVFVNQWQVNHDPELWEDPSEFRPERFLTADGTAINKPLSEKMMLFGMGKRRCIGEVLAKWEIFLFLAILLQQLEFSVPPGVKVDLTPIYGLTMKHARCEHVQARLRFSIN
Chain of Cytochrome P450 2C19 (Homo sapiens) (P33261 whole entry, looked up): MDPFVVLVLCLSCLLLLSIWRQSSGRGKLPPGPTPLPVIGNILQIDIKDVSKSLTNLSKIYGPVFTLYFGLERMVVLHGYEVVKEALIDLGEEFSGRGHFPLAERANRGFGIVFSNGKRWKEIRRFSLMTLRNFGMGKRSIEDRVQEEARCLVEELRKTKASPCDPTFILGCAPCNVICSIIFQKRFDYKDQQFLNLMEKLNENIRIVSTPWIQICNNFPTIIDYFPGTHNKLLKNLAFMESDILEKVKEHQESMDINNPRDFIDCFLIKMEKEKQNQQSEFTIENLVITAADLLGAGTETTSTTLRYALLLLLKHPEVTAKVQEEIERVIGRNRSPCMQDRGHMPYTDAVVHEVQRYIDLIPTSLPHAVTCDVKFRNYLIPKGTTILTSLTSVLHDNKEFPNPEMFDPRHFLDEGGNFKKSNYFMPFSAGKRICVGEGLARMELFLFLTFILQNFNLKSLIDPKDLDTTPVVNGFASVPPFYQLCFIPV
Chain of Voltage-gated inwardly rectifying potassium channel KCNH2 (Homo sapiens) (Q12809 whole entry, looked up): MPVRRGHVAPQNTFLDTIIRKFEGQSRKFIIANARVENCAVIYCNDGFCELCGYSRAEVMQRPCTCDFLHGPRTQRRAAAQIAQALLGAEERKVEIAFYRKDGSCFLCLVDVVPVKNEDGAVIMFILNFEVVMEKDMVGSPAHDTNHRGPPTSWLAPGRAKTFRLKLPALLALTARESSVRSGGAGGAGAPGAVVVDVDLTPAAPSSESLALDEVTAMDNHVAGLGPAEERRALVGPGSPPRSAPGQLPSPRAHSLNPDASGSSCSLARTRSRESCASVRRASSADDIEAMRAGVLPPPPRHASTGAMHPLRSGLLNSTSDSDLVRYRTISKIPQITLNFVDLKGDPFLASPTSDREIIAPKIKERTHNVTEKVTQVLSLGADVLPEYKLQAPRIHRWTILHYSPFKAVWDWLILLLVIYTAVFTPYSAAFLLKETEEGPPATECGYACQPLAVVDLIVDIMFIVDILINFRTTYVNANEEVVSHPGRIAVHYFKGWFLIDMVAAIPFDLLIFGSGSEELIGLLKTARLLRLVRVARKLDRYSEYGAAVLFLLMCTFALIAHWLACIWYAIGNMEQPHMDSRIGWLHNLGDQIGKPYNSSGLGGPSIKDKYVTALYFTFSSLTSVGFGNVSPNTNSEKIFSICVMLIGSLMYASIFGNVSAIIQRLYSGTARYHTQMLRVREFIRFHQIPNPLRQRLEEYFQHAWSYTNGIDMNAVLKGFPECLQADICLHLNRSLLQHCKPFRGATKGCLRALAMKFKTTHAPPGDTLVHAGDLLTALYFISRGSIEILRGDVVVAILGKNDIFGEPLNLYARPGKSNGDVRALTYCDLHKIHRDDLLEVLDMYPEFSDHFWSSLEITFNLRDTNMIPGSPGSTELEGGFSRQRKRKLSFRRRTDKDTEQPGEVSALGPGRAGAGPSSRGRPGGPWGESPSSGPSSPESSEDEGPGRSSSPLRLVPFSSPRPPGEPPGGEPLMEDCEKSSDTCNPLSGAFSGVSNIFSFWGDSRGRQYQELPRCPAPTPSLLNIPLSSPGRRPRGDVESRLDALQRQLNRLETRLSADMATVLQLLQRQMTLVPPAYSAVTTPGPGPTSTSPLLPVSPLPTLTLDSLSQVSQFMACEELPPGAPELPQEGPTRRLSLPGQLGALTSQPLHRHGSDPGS
Chain of Cytochrome P450 2D6 (Homo sapiens) (P10635 whole entry, looked up): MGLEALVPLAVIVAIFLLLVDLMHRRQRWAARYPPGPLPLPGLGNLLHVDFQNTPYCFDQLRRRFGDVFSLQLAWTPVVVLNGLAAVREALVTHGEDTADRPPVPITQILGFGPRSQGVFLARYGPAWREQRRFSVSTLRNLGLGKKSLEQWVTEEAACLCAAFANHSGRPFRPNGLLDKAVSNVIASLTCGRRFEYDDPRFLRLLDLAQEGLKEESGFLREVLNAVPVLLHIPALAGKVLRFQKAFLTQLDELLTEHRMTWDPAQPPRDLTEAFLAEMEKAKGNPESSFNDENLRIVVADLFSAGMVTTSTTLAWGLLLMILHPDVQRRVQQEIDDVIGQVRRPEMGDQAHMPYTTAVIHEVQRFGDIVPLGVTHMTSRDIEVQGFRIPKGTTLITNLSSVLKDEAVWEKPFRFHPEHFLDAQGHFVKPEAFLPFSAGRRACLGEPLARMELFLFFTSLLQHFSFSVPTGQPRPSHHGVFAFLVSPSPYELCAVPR

Regarding `CN(C)c1nc(=O)n(C2CCCCC2)c(=O)n1C`, the Potency entry in assay [1], in [2], in [3], in assay [4], in [5] and in [7] was “inactive” in each case. Also, the Potency entry in assay [8], in assay [9], in [10], in assay [11], in assay [12] and in assay [13] was “inactive” in each case. Besides, the Potency result in assay [14], in [15] and in [16] was “inactive” throughout. Besides, the Potency in assay [6] is 65 µM (active) and inactive.
Turning to `CNC(=S)S`, the Potency result in assay [1], in assay [2], in [3], in [4], in assay [5] and in assay [6] was “inactive” throughout. Besides, the Potency result in assay [7], in assay [8], in assay [9], in assay [10], in assay [11] and in assay [14] was “inactive” each time. In addition, the Potency entry in [15] and in assay [16] was “inactive” in each case. For the same compound, the Potency in assay [12] is 38.9 µM (active); in [13], 61.7 µM (active).
As for `C[C@]12CC[C@H]3[C@@H](CCC4=CC(=O)CC[C@@H]43)[C@@H]1CC[C@@H]2O`, the Potency entry in [1], in assay [2], in assay [3], in assay [4], in [5] and in [6] was “inactive” each time. For the same compound, the Potency result in assay [7], in assay [8], in assay [9], in assay [10], in assay [11] and in assay [13] was “inactive” in each case. The Potency entry in assay [14], in assay [15] and in assay [16] was “inactive” in each case. In addition, the Potency in [12] is 39.6 µM (active) and 8.71 µM (active).
`CCCCCCCCCCCCCl`: the Potency result in assay [1], in assay [2], in assay [3], in assay [4], in assay [5] and in assay [6] was “inactive” each time. Besides, the Potency result in assay [7], in [8], in [9], in [10], in assay [11] and in assay [12] was “inactive” throughout. The Potency entry in assay [13], in assay [14] and in assay [15] was “inactive” in each case. Also, the Potency in assay [16] was 31.3 µM (active) and inactive.
Take `CCC1(c2ccc(N)cc2)CCC(=O)NC1=O` (stereo not drawn): the Potency result in assay [1], in assay [2], in assay [3], in assay [4], in [5] and in assay [6] was “inactive” throughout. The Potency result in [18], in assay [7], in [8], in assay [9], in assay [10] and in assay [11] was “inactive” in each case. Besides, the Potency entry in [12], in [13], in assay [14] and in [15] was “inactive” each time. The max activation in [17] is -2.76% (inactive). Also, the outcome in assay [19] was inactive. Also, the Potency in assay [16] is 31.7 µM (active) and 13.8 µM (active).
